# PubChem BioAssay AID1159580 (chemical genetic matrix, 2015)
# Among all 5,500 compounds or so, about 2,000 (36%) were called active. Inconclusive results (about 18%) are left out. Some of the results follow. A number with no mark means an inactive call. Cut-off read from the data, not from the text of the source: active = normalized growth mostly below about 0.91 (no sharp cut-off); inconclusive = no clear call, values can overlap the other calls; inactive = mostly above about 0.92.
# Assay: chemical genetic growth profiling, strain panel (AID 1159580);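 note: tested at 20 µM; growth read once vehicle control cultures reached saturation at 30 °C; 1 = growth at the plate median or of vehicle wells; lower values mean less growth of the strain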
# Conditions: growth OD
# [1] = S. cerevisiae deletion strains, locus YAL013W, strain DEP1, hits give low values
# [2] = S. cerevisiae deletion strains, locus YBR229C, strain ROT2, hits give low values
# [3] = S. cerevisiae deletion strains, locus YCL061C, strain MRC1, hits give low values
# [4] = S. cerevisiae deletion strains, locus YDL101C, strain DUN1, hits give low values
# [5] = S. cerevisiae deletion strains, locus YDR150W, strain NUM1, hits give low values
# [6] = S. cerevisiae deletion strains, locus YEL061C, strain CIN8, hits give low values
# [7] = S. cerevisiae deletion strains, locus YGR078C, strain PAC10, hits give low values
# [8] = S. cerevisiae deletion strains, locus YHR030C, strain SLT2, hits give low values
# [9] = S. cerevisiae deletion strains, locus YHR087W, strain rtc3, hits give low values
# [10] = S. cerevisiae deletion strains, locus YJL187C, strain SWE1, hits give low values
# [11] = S. cerevisiae deletion strains, locus YJR043C, strain POL32, hits give low values
# [12] = S. cerevisiae deletion strains, locus YJR075W, strain HOC1, hits give low values
# [13] = S. cerevisiae deletion strains, locus YLR039C, strain RIC1, hits give low values
# [14] = S. cerevisiae deletion strains, locus YLR058C, strain SHM2 (second series), hits give low values
# [15] = S. cerevisiae deletion strains, locus YLR085C, strain ARP6, hits give low values
# [16] = S. cerevisiae deletion strains, locus YLR262C, strain YPT6, hits give low values
# [17] = S. cerevisiae deletion strains, locus YML094W, strain GIM5, hits give low values
# [18] = S. cerevisiae deletion strains, locus YMR219W, strain ESC1, hits give low values
# [19] = S. cerevisiae deletion strains, locus YMR263W, strain SAP30, hits give low values
# [20] = S. cerevisiae deletion strains, locus YNL153C, strain GIM3, hits give low values
# [21] = S. cerevisiae deletion strains, locus YNL298W, strain CLA4 (second series), hits give low values
# [22] = S. cerevisiae deletion strains, locus YNL322C, strain KRE1, hits give low values
# [23] = S. cerevisiae deletion strains, locus YNR030W, strain Alg12, hits give low values
# [24] = S. cerevisiae deletion strains, locus YPL055C, strain LGE1, hits give low values
# [25] = S. cerevisiae deletion strains, locus YPL241C, strain CIN2, hits give low values
# [26] = S. cerevisiae deletion strains, locus YPR135W, strain CTF4, hits give low values
# [27] = S. cerevisiae strains, strain wild type, hits give low values
structure (smiles),measurement,setting,value
Cc1cc(C)c2c(-n3cccc3)c(C(=O)c3ccc(Cl)cc3)sc2n1,normalized growth,[1],0.996
same,normalized growth,[2],1.01
same,normalized growth,[3],1
same,normalized growth,[4],0.979
same,normalized growth,[5],0.9
same,normalized growth,[6],1
same,normalized growth,[7],1.01
same,normalized growth,"S. cerevisiae deletion strains, locus YGR229C, strain SMI1, hits give low values",0.99
same,normalized growth,[8],0.884
same,normalized growth,[9],0.98
same,normalized growth,[10],1.01
same,normalized growth,[11],1.01
same,normalized growth,[12],0.987
same,normalized growth,[13],0.903
same,normalized growth,[14],1.01
same,normalized growth,[15],0.961
same,normalized growth,[16],0.95
same,normalized growth,[17],0.935
same,normalized growth,[18],1.01
same,normalized growth,[19],0.997
same,normalized growth,"S. cerevisiae deletion strains, locus YMR307W, strain GAS1, hits give low values",0.891
same,normalized growth,[20],0.984
same,normalized growth,[21],0.984
same,normalized growth,[22],0.997
same,normalized growth,[23],0.95
same,normalized growth,[24],0.957
same,normalized growth,[25],1
same,normalized growth,[26],0.893
same,normalized growth,[27],0.986
Cc1cc(=O)n2c(-c3ccc(Cl)cc3)csc2n1,normalized growth,[1],0.975
same,normalized growth,[2],0.954
same,normalized growth,[3],0.951
same,normalized growth,[4],0.936
same,normalized growth,[5],0.976
same,normalized growth,[6],0.931
same,normalized growth,[7],0.96
same,normalized growth,[8],0.712
same,normalized growth,[9],0.927
same,normalized growth,[10],0.965
same,normalized growth,[11],0.982
same,normalized growth,[12],0.956
same,normalized growth,[13],0.892
same,normalized growth,[14],0.956
same,normalized growth,[15],0.826
same,normalized growth,[16],0.916
same,normalized growth,[17],0.864 (active)
same,normalized growth,[18],0.96
same,normalized growth,[19],0.987
same,normalized growth,"S. cerevisiae deletion strains, locus YNL128W, strain TEP1, hits give low values",0.972
same,normalized growth,[20],0.973
same,normalized growth,[21],0.947
same,normalized growth,[22],0.976
same,normalized growth,[23],0.943
same,normalized growth,[24],0.963
same,normalized growth,[25],0.941
same,normalized growth,[26],0.764
same,normalized growth,[27],0.96
